Source: PubChem
Hits are enriched below; roughly 32% of the tested compounds scored in any of these assays.
CYP2C9 inhib: human CYP2C9 inhibition. 96,000 compounds, 20% hits. inhibition, % at 5 µM. P11712. CYP2C9 Supersomes, luciferin-H conversion, luminescence;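 active means blocking of liver enzyme CYP2C9 beyond about 50% at 5 µM, limit read from the data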
CYP2C19 act: increases human CYP2C19 enzyme activity. recombinant CYP2C19, luciferin-H EGE luminescence; hits give high values; 0 = fully inhibited enzyme, 1 = untreated enzyme. activation factor at 5 µM. 96,000 tested, under 10 active. AID 1025;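 active means activation factor of at least 2 at 5 µM in the primary screen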;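 further: 0 = wells with 2.5 mM tranylcypromine and 1 = vehicle-only wells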
Target sequence (P33261 whole entry, looked up): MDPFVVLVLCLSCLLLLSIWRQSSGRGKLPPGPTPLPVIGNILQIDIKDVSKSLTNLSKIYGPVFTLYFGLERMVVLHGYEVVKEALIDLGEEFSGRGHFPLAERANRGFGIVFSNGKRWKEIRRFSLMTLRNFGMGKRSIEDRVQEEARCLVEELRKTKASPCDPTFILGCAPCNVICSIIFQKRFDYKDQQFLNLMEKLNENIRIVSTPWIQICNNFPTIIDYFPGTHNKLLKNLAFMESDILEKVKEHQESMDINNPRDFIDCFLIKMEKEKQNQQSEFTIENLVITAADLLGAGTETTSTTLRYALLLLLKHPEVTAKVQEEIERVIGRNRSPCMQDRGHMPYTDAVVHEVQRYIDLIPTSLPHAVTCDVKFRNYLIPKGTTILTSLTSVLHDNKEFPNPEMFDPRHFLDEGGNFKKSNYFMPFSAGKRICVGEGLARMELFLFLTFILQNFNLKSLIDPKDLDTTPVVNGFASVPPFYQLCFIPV
CYP2C9 activ: activators of human CYP2C9; P11712; recombinant CYP2C9, luciferin-H conversion, luminescence; hits give high values; factor 1 = untreated enzyme, 0 = blocked; activation factor at 5 µM; 96,000 compounds, 1.4% hits;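 active means activation factor of 2 or more for CYP2C9 at a 5 µM dose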;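 further: 0 = sulfaphenazole-blocked wells and 1 = vehicle-only wells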
PostGolgi ctrl: inhibits growth of the yeast control strain | efflux-deficient yeast background strain, growth absorbance A615, 16 h | inhibition, % at 10 µM | 98,000 compounds, 5% hits | AID 738
PostGolgi yeast: growth inhibition of a yeast mutant, post-Golgi transport screen; post-Golgi transport phenotypic cell assay; inhibition, % at 10 µM; 98,000 compounds, 0.9% hits;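 further: yeast cells grown in 1536-well plates; yeast grown about 18 h at 30C before absorbance read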
CYP2C19 inhib: human CYP2C19 inhibition; inhibition, % at 5 µM; 96,000 compounds, 21% hits; CYP2C19 Supersomes, luciferin-H EGE luminescence, 30 min; P33261;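 active means CYP2C19 inhibition above a set limit at 5 µM in the primary screen, cut at about 50% in these data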;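 further: plate controls were negative control wells for no effect and 2.5 mM tranylcypromine positive control for full effect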
An asterisk follows results filed as active; · = no result shown. Unless noted, no stated cut-off is given here; in the data, active means inhibition above about 30%; inactive means the rest.

SMILES	CYP2C9 inhib	CYP2C19 act	CYP2C9 activ	PostGolgi ctrl	PostGolgi yeast	CYP2C19 inhib
O=C(CN1C(=O)C2(OCCO2)c2ccccc21)c1ccc(Br)cc1	39	0.7	0.6	8	-4	30
COc1ccc(C)cc1NC(=O)CN1CCN(c2ccc(F)cc2)CC1	12	0.2	0.9	22	14	78*
Cc1noc(C)c1C(=O)N1CCc2ccccc21	-13	1	1.1	16	3	5
CCCC(=O)N(Cc1cc2cccc(C)c2[nH]c1=O)c1ccccc1OC	30	0.7	0.7	6	18	34
S=c1[nH]nc(Cc2ccccc2)n1Cc1ccco1	39	0.3	0.6	23	0	71*
CCOC(=O)c1ccc(NC(=O)CN(Cc2ccc(Cl)cc2)S(C)(=O)=O)cc1	83*	0.1	0.2	13	0	94*
Cc1nnc(NC(=O)CSc2ccccn2)s1	-13	1.1	1.1	8	-2	-5
O=C(O)c1[nH]c2ccccc2c1NS(=O)(=O)Cc1ccccc1	27	1	0.7	7	-1	5
Cc1c(NC(=O)C(C)Sc2n[nH]c(N)n2)c(=O)n(-c2ccccc2)n1C (stereo unspecified)	-12	1.1	1.1	8	1	-6
COc1ccc(-c2noc(Cc3ccccc3OC)n2)cc1	-27	0.6	1.3	4	1	39
CCCOC(=O)C1C2C=CC(C3CC23)C1C(=O)OCC(=O)c1ccccc1 (stereo unspecified)	73*	0.1	0.3	4	-3	91*
C/C(N)=C(/C#N)C(=O)CSc1nnc(Nc2c(C)cccc2C)s1	69*	0.3	0.3	8	2	72*
CC(=O)Nc1ccc(C(=O)OCc2ccc(Cl)cc2)cc1	75*	0.4	0.2	23	-5	63*
FC(F)(F)c1cnc(Oc2ccc(-c3nnco3)cc2)c(Cl)c1	24	0.8	0.8	2	-10	23
CCn1c(SCC(=O)NC2CCCC2)nnc1-c1c[nH]c2ccccc12	78*	0.6	0.2	16	-5	42
Cc1cc(N2CCN(C(=O)c3ccco3)CC2)n2ncc(-c3ccccc3)c2n1	36	0.7	0.6	102*	101*	27
Cc1cc(S(=O)(=O)Nc2cc(C)c(O)c(C)c2)c(C)s1	4	0	1	2	-8	100*
O=C(COC(=O)c1ccccc1C(=O)N1CCN(c2ccccc2)CC1)Nc1ccc(F)cc1	91*	0.3	0.1	9	12	72*
Cn1c(=O)c2c(nc(N3CCCCCC3)n2Cc2cccc3ccccc23)n(C)c1=O	90*	0.2	0.1	62*	8	76*
CC(C)OC(=O)CSc1nc(N)c(C#N)c(-c2cccs2)c1C#N	3	0.8	1	5	-2	23
O=C(CCCOc1ccc(Cl)cc1Cl)Nc1cccnc1	52*	0.3	0.5	39*	69*	72*
CCC(=O)N(Cc1ccco1)c1nc(-c2ccccc2)cs1	23	1	0.8	9	6	5
CCOC(=O)c1sc(NC(=O)CSc2nnc(C)s2)c(C(=O)OCC)c1C	88*	0.4	0.1	4	-1	62*
Cc1ccc(N=Cc2c(O)n(-c3cc(Cl)ccc3N3CCOCC3)c(=O)c3ccccc23)cc1C	24	1	0.8	4	8	-4
Cc1cc(OCc2nc(-c3cccnc3)no2)c(C)cc1Br	-11	0.8	1.1	5	3	24
SMILES	CYP2C9 inhib	CYP2C19 act	CYP2C9 activ	PostGolgi ctrl	PostGolgi yeast	CYP2C19 inhib
Cc1ccc(NC(=O)Cc2nc(CSc3nnc(-c4ccc5c(c4)OCO5)o3)cs2)cc1	20	0.4	0.8	21	15	61*
CCCc1cc(=O)[nH]c(SCC(=O)NC2CCCCC2)n1	12	0.6	0.9	7	2	42
CCCn1nnnc1NC(=O)c1cccs1	16	0.9	0.8	3	13	8
CN(C)/C=N/c1sc2c(c1C#N)CCC2	33	0.3	0.7	4	8	67*
Cc1ccccc1OCC(O)Cn1c(NCc2ccco2)nc2c1c(=O)n(C)c(=O)n2C (stereo unspecified)	93*	0.1	0.1	5	-1	87*
Cc1cc2nnc(SCc3ccccc3)n2c(N)n1	27	0.7	0.7	0	-1	26
Cc1ccc(C2Oc3ccccc3C3=C2C(c2cccs2)n2ncnc2N3)cc1 (stereo unspecified)	50	0.8	0.5	39*	18	17
c1ccc(Nc2nc(N3CCCC3)nc(N3CCCC3)n2)cc1	17	0.9	0.8	70*	8	14
COC(=O)c1[nH]c2cccc(OC)c2c1NC(=O)CCN1CCC(C(N)=O)CC1	-6	1.1	1.1	5	0	-7
CC(=O)c1cccc(NC2c3ccccc3C(=O)N2Cc2ccc3c(c2)OCO3)c1 (stereo unspecified)	61*	0.6	0.4	18	-2	38
CCCN(CCC)C(=O)Cn1c(=O)n(CCCCC(=O)NCc2ccco2)c(=O)c2ccccc21	69*	0.7	0.3	-1	6	30
O=C(CSc1nccn1-c1cccc(Cl)c1)NC1CCCC1	67*	0.2	0.3	5	2	84*
CCSc1oc(-c2ccco2)nc1S(=O)(=O)c1ccccc1	·	·	·	12	-14	·
Oc1ccccc1C1=Nc2ncnn2C(c2ccc(F)cc2)C1 (stereo unspecified)	49	0.4	0.5	0	29	57*
CCSc1nc2c(cnn2-c2ccc(C)cc2)c(=O)[nH]1	-19	1	1.2	10	-11	0
CCn1c(Cc2ccccc2)nnc1SCC(=O)Nc1ccc(N2CCOCC2)c(Cl)c1	58*	0.2	0.4	15	7	80*
Cc1cc(C)cc(N2C(=O)N(c3ccccc3C)C3CS(=O)(=O)CC32)c1 (stereo unspecified)	9	0.1	0.9	21	5	94*
CC(=O)NCCc1cc2ccc(C)cc2[nH]c1=O	2	1	1	-2	24	-2
O=C(NCC1CCCO1)c1cccc(-n2cnnn2)c1 (stereo unspecified)	-20	1.1	1.2	12	-3	-15
COc1ccc2c(c1)c(=O)oc1cc(OCC(=O)N3CCC(C)CC3)ccc12	48	0	0.5	9	1	99*
CCOC(=O)C1CCCN(C(=O)c2cc3c(=O)n(C)c4ccccc4c3n2C)C1 (stereo unspecified)	-19	1	1.2	8	-3	3
O=C(Cn1c(=O)c2c(ncn2C2CCCC2)n(Cc2ccccc2)c1=O)N1CCc2ccccc21	13	0.9	0.9	11	2	11
OC1(c2cn(Cc3ccccc3)nn2)CCCCC1	-5	0.9	1.1	38*	0	10
COc1ccc(NC(=O)CSc2nnc(-c3ccccc3C)n2N)cc1OC	20	1	0.8	1	-11	-3
Cc1ccccc1-c1ccc(=O)n(CC(=O)Nc2ccc(N3CCOCC3)cc2)n1	12	0.9	0.9	1	-3	10
COc1ccc(C)cc1NC(=O)CN1C(=O)c2cccc3cccc1c23	29	0.6	0.7	-3	-4	38
